In PubChem BioAssay AID588382 (National Center for Advancing Translational Sciences (NCATS), 2011):
Out of some 1,300 compounds screened, about 150 (12%) were called active. About 30% were inconclusive and are not listed. Only a selection was taken, and actives are over-represented in it overall. Values without a mark were called inactive. Calls follow the shape of the dose curve; as a rule, active = well fitted cell-killing curve with a large enough effect; inconclusive = small, poorly fitted or top-dose-only effect, or effect the other way; inactive = flat fitted curve, though single readings scatter.

Test: qHTS of small molecules that selectively kill Giardia lamblia: Hit Validation in HepG2 cytotox;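 also: compound exposure lasted overnight at 37 deg C; nearly all actives have a fitted effect of over 55% in size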;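 as to activity change, negative = cytotoxicity: viability measured as cellular ATP by ATPLite luminescence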
Conditions: cell viability; Potency: HepG2 cytotoxicity; series mostly up to 38.3 µM; activity change, negative = cytotoxicity: at the top concentration
From the text: Giardia lamblia is a human pathogen afflicting impoverished nations, and the most common cause of outbreaks of diarrhea in the United States. Giardia has been classified by the CDC as a category B bioterrorism organism. The favored anti giardiasis drugs in the US are metronidazole or tinidazole, compounds that have undesirable side effects. Moreover, increasing resistance to drug regimes and recurrence are a concern. It is thus clear that alternative drug treatments are needed.
In a collaboration between the University of Maryland, College Park and the NIH Chemical Genomics Center, a bioluminescence Giardia viability assay based on the trophozoites' ATP content was developed. This assay is suitable for high throughput screening, and miniaturized the assay for compound screening in 1536-well plates. The goal of the project is to screen the Molecular Libraries Small Molecule Repository (MLSMR) for compounds that selectively kill Giardia trophozoites. This counterscreen looks at the toxicity of the compounds against the human HepG2 cell line.
NIH Chemical Genomics Center [NCGC]
NIH Molecular Libraries Probe Centers Network [MLPCN]
Assay Submitter (PI): Osnat Herzberg, University of Maryland, College Park, MD.
4 uL of HepG2 cells ae dispensed into white 1536-well plates. They are incubated overnight at 37 deg C and then 23 nL of compounds are transferred to the wells with a pintool. Plates are incubated overnight at 37 deg C. 2 uL of ATPLite is added and the plates are incubated for 15 min at room temperature before they are read on the ViewLux for luminiescence.
% is scaled to controls: 0 for no effect and ±100 for the full control effect; potency is read from the fitted curve at half-maximal effect.

SMILES	activity change, negative = cytotoxicity [%]	Potency
O=C(N/N=C/c1ccc([N+](=O)[O-])s1)C(O)c1ccccc1 (centres undefined)	–	13.1 µM (active)
Nc1c(Cl)cc(C2=NCCn3c2c2ccccc2[n+]3[O-])cc1Cl	0.209	–
CN(C)c1ccc(C2Nc3cccc4cccc(c34)N2)cc1	-11.1	–
Cc1c[nH]c(=O)c([N+](=O)[O-])c1	10.6	–
COC(=O)c1cc(NC(=O)c2cc(C(C)(C)C)nn2Cc2ccc(F)cc2)ccc1N1CCOCC1	0.619	–
CCCC(=O)NC(=S)NNC(=O)c1ccc([N+](=O)[O-])cc1	0.795	–
CS(=O)(=O)N1CCN(c2ccc(NC(=O)c3ccc([N+](=O)[O-])o3)cc2)CC1	–	3.69 µM (active)
CC(=O)NC(Cc1cccc(F)c1)C(=O)NC1CCN(c2ncccc2[N+](=O)[O-])CC1 (centres undefined)	25.4	–
Cc1ccccc1C(=O)N/N=C/c1ccc([N+](=O)[O-])s1	–	18.5 µM (active)
Cc1ccc(S(=O)(=O)CC(=O)Nc2ncc([N+](=O)[O-])s2)cc1	1.79	–
CCC(C(=O)OC)n1c(-c2ccccc2)nc2ccccc2c1=O (centres undefined)	6.81	–
Cc1ccc(NC(=O)COc2cccnc2[N+](=O)[O-])cc1S(=O)(=O)N1CCCCC1	-2.65	–
CC(NC(=O)COc1cccnc1[N+](=O)[O-])c1ccc(Cl)cc1 (centres undefined)	1.74	–
O=C(Cc1csc(Nc2nc(=S)[nH]c3ccccc23)n1)NCCCN1CCN(c2ccccc2F)CC1	–	16.5 µM (active)
COCCNc1cc(NCCOC)c([N+](=O)[O-])cc1[N+](=O)[O-]	3.46	–
COc1ccc(CNC(=O)COc2cccnc2[N+](=O)[O-])cc1OC	6.39	–
COc1ccc(S(=O)(=O)N2CCOCC2)cc1NC(=O)COc1cccnc1[N+](=O)[O-]	4.96	–
CC(C)(C)c1ccc2c(c1)OC(C(=O)N/N=C/c1ccc([N+](=O)[O-])o1)CO2 (centres undefined)	-12.1	–
Cc1cc2ccccn2c1C(=O)c1ccc([N+](=O)[O-])cc1[N+](=O)[O-]	12.4	–
O=C(Cc1c(F)cccc1Cl)Nc1ncc([N+](=O)[O-])s1	-17.9	–
Cc1cccc(-n2nc([N+](=O)[O-])c(=NCc3cccnc3)n2O)c1	1.38	–
O=C(COC(=O)c1ccccc1)Nc1ncc([N+](=O)[O-])s1	16.8	–
NS(=O)(=O)c1ccc(Nc2ncccc2[N+](=O)[O-])cc1	7.7	–
O=[N+]([O-])c1ccc(CN2CCN(c3ccc(Cl)cc3)CC2)o1	2.99	–
O=[N+]([O-])c1nn(-c2ccc(Cl)cc2)n(O)c1=NCc1ccncc1	15.3	–
O=C(Nc1nnc(SCC(=O)N2CCOCC2)s1)c1ccccc1	–	2.33 µM (active)
Cn1nc(N)c2c(-c3ccccc3)c(C#N)c(N)nc21	6.82	–
O=[N+]([O-])c1ccc(CN2CCN(c3ccc(F)cc3)CC2)o1	16.3	–
Fc1ccc2cc(-c3ccsc3)ncc2c1	28.3	–
